PubChem BioAssay

Target: Follistatin (Homo sapiens) (UniProt P19883)
Test: FST protein binding to printed compounds – biochemical, small-molecule microarray, 635/667 nm fluorescence, primary screen (AID 1132)
Details: 635 nm fluorescence, higher = more signal

Sequence of Follistatin (Homo sapiens) (P19883 whole entry, looked up): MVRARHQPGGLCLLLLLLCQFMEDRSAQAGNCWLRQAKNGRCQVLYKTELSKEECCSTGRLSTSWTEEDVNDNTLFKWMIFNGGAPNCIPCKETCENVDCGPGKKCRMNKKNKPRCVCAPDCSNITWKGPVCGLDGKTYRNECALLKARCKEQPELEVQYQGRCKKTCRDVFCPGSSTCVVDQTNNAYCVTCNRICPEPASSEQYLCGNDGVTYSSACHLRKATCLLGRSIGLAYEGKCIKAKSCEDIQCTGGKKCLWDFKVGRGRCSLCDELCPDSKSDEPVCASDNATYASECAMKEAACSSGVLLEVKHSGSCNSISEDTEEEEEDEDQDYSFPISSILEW

Row | SMILES | composite z-score
1 | Cn1c(=O)n2n(c1=O)[C@H]1[C@H](O)[C@@H]3O[C@@H]3C(=O)[C@H]1CC2 | 0.537
2 | O=C1C[C@@H](O)[C@@H](O)[C@@H]2[C@@H]3C(=O)N(C[C@@H]4CCCO4)C(=O)[C@@H]3CC[C@@H]12 | 0.848
3 | COc1ccc(O[C@H]2C=C[C@@H](c3ccccc3)O[C@@H]2CON=C2[C@H]3CCn4c(=O)n(-c5ccccc5)c(=O)n4[C@H]3[C@H](O)[C@@H]3O[C@H]23)cc1 | 0.356

Target: Fibroblast growth factor 2 (Homo sapiens) (UniProt P09038)
Sequence (P09038 whole entry, looked up): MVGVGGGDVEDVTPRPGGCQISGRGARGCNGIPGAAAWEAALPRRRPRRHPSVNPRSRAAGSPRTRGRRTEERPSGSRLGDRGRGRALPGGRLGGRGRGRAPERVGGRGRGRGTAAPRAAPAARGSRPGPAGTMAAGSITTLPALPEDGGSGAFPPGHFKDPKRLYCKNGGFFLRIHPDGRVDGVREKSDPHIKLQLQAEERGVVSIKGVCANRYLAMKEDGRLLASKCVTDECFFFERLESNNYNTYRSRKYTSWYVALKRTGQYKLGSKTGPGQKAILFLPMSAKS
Test: basic fibroblast growth factor binding to printed compounds – biochemical, small-molecule microarray, 635/667 nm fluorescence, primary screen (AID 1133)
Details: FGF2, fluorescence 635/667, higher = more signal

Row | SMILES | composite z-score
4 | CC(C)CCN1CCc2nc(COc3ccccc3)c3c(c2C1)CO[C@@H](C)C3 | -0.0961
5 | O=C(NN=C1C[C@@H](O)[C@@H](O)[C@@H]2[C@@H]3C(=O)N(Cc4ccccc4)C(=O)[C@@H]3CC[C@@H]12)OCc1ccccc1 | 0.242
6 | CO[C@@H]1COC(=O)[C@@H](C)COC(=O)[C@@H](C)NC(=O)CC=C[C@@H]1C | 1.7
7 | CO[C@@H]1COC(=O)CC=C[C@@H](C)[C@@H]2C=C[C@H](O)[C@@H](COC(=O)CC=C[C@H]1C)O2 | 1.3
8 | COC(=O)[C@@H]1CC[C@H](C)[C@@H](c2ccc(C)cc2)N1C(=O)c1ccc(C=NO[C@H](C)c2cn([C@H](CO)Cc3ccccc3)nn2)cc1 | 0.377
9 | CCC=CCCC(OC(=O)c1ccc(Br)cc1)C1=CCCCC1=O (configuration not stated) | 0.584
10 | CO[C@H]1COC(=O)[C@@H](C)COC(=O)[C@H](COCc2ccccc2)NC(=O)CC=C[C@H]1C | 1.21
11 | CCOC(=O)CCN1C(=O)[C@H]2[C@H]3[C@H](O)[C@H](O)CC(=NOCC(C)C)[C@H]3CC[C@H]2C1=O | -0.0435
12 | C#CCCCON=C1C[C@@H](O)[C@@H](O)[C@@H]2[C@@H]3C(=O)N(CC)C(=O)[C@@H]3CC[C@@H]12 | 0.672
